The values below come from PubChem BioAssay.

Several values for one entry are separate records, joined by “and”; a condition that tells them apart may be missing. Identical values can stand only once. The source holds several records for some structures; these can differ, active in one and inactive in another. Activity calls are given as the source filed them. Unless noted, how the calls were made is not given here.

The subject of assay [1] is Hepatitis C virus NS3 helicase. Nature of the assay: HCV NS3 helicase inhibitors, primary screen, biochemical, fluorescence polarization, LOPAC1280 library (AID 687035; in the data active means inhibition above about 37%). Conditions: Purified HCV NS3 helicase, Cy5-dT15 ssDNA binding fluorescence polarization; stronger effect = higher value; concentration not given here.
Assay [2] can be described thus: Cy5 fluorescence quenching or enhancement artefacts, artefact control for HCV NS3 helicase inhibitor project, biochemical, LOPAC1280 (AID 687037). Conditions: Cy5-DNA-NS3h complex fluorescence interference counterscreen. (In general: The purpose of a counterscreen is to sort out artefacts and off-target activity.)
A short description of assay [3]: stimulators of nuclear beta-catenin in C2C12, primary screen, imaging, WNT3A-conditioned medium, mouse C2C12, NPC library (AID 1117326; in the data active means nuclear beta-catenin stimulation mostly above about 4.2%, no sharp cut-off; inactive means mostly below about 10%). The note with it: stronger effect = higher value.
A short description of assay [4]: Cy5 fluorescence interference with SSB-bound oligo, artefact control for HCV NS3 helicase inhibitor project, biochemical, NIH Clinical Collection, E. coli SSB (AID 743268).
Assay [5] relates to Hepatitis C virus NS3 helicase. Nature of the assay: HCV NS3 helicase inhibitors, primary screen, biochemical, fluorescence polarization, NIH Clinical Collection (AID 743270). Conditions: NS3 helicase binding to Cy5-dT15 DNA, stronger effect = higher value, concentration not given here. (In fluorescence polarisation assays a small probe gives low polarisation when free and higher when bound to something large.)

For assay [6], the target named is Single-stranded DNA-binding protein (Escherichia coli (strain K12)) (UniProt P0AGE0). The assay is described as follows: E. coli SSB displacement from DNA, counter-screen for HCV NS3 helicase inhibitor project, biochemical, fluorescence polarization, NIH Clinical Collection (AID 743271; in the data active means inhibition above about 28%). Conditions: stronger effect = higher value, concentration not given here.
Assay [7] is described as follows: fluorescence interference in NS3h assay format, artefact control for HCV NS3 helicase inhibitor project, biochemical, NIH Clinical Collection (AID 743272).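 Further: HCV NS3 helicase with a Cy5 labelled single stranded DNA probe.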 Conditions: fluorescence interference counterscreen, stronger effect = lower value.
In assay [8] the test system is Neuropilin-2 / VEGF-C interaction (human). Nature of the assay: inhibitors of NRP2–VEGF-C binding, biochemical, microplate binding format, z-score (AID 743281). The note with it: microplate NRP2/VEGF-C binding assay; stronger effect = lower value.

As a reminder, the inhibition is the drop in the measured response relative to a control, in per cent. Turning to `CCCN(CCC)C(=O)C(CCC(=O)O)NC(=O)c1ccccc1` (stereo unspecified), the inhibition in assay [1] was -4% (inactive). The fluorescence ratio (interference) in assay [2] is 0.9 (inactive). Besides, the nuclear beta-catenin stimulation is -0.6% (inactive) in assay [3] (at 10 µM) and 0.3% in assay [3] (stimulation, at 2 µM).

For `CN1CCN(CCCN2c3ccccc3Sc3ccc(Cl)cc32)CC1`, the inhibition in assay [1] is -3% (inactive); in assay [5] it was -1.19% (inactive); in assay [6], 9.14% (inactive). For the same compound, in assay [2], the fluorescence ratio (interference) is 1 (inactive). Further, the figures for the fluorescence ratio in assay [4] and in assay [7] were 0.78 (active) and 0.71 (active), respectively. Moreover, the z-score in assay [8] is 0.742 (inactive). The nuclear beta-catenin stimulation is 19.8% (inactive) in assay [3] (at 10 µM) and 0.2% in assay [3] (stimulation, at 2 µM).

On to `COC(=O)C1=C(C)NC(C)=C(C(=O)OCC(C)C)C1c1ccccc1[N+](=O)[O-]` (stereo unspecified), for which the fluorescence ratio was 0.95 (inactive) in assay [4] and 0.91 (inactive) in assay [7]. Also, the inhibition was 4.36% (inactive) in assay [5] and -0.87% (inactive) in assay [6]. Also, in assay [8], the z-score is -0.886 (inactive). The nuclear beta-catenin stimulation in assay [3] (at 10 µM) was 6% (inactive); in assay [3] (stimulation, at 2 µM), 3.3%.

As for `COc1cc2nc(N3CCN(C(=O)C4COc5ccccc5O4)CC3)nc(N)c2cc1OC` (stereo unspecified), the inhibition was -4% (inactive) in assay [1], -1.36% (inactive) in assay [5] and -2% (inactive) in assay [6]. Further, the fluorescence ratio (interference) in assay [2] is 1 (inactive). For the same compound, the fluorescence ratio was 1.06 (inactive) in assay [4] and 0.9 (inactive) in assay [7]. In addition, the nuclear beta-catenin stimulation in assay [3] (at 10 µM) was 38% (inactive); in assay [3] (stimulation, at 2 µM), 2.3%.

Turning to `CCOC(=O)[C@H](CCc1ccccc1)N[C@@H](C)C(=O)N1[C@H](C(=O)O)C[C@@H]2CCC[C@@H]21`, the fluorescence ratio in assay [4] is 1.01 (inactive) and 1.04 (inactive); in assay [7] it was 0.79 (active) and 1.02 (inactive). The inhibition was -1.98% (inactive) and -3.18% (inactive) in assay [5]; -0.1% (inactive) and -0.48% (inactive) in assay [6]. Also, the z-score in assay [8] was -0.497 (inactive). Further, the nuclear beta-catenin stimulation is 0.8% (inactive) in assay [3] (at 10 µM) and 1.9% in assay [3] (stimulation, at 2 µM).

In the case of `CCCCNc1ccc(C(=O)OCCN(C)C)cc1`, the inhibition in assay [1] is -2% (inactive). Also, in assay [2], the fluorescence ratio (interference) is 0.9 (inactive). Moreover, the nuclear beta-catenin stimulation in assay [3] (at 10 µM) is 9.2% (inactive); in assay [3] (stimulation, at 2 µM), 3.3%.

For the compound `Cc1ncc([N+](=O)[O-])n1CC(O)CCl` (stereo unspecified), the fluorescence ratio in assay [4] and in assay [7] was 0.99 (inactive) throughout. Further, the inhibition in assay [5] was 5.94% (inactive); in assay [6] it was 0.67% (inactive). Further, the z-score in assay [8] is -0.43 (inactive). Also, the nuclear beta-catenin stimulation in assay [3] (at 10 µM) is 0.8% (inactive); in assay [3] (stimulation, at 2 µM), 1.1%.

In the case of `CCN(CC)CCNC(=O)c1cc(Cl)c(N)cc1OC`, the inhibition in assay [1] is -4% (inactive); in assay [5] it was -3.18% (inactive); in assay [6], -0.48% (inactive). Also, in assay [2], the fluorescence ratio (interference) was 1 (inactive). Besides, the values for the fluorescence ratio in assay [4] and in assay [7] were 1.01 (inactive) and 0.98 (inactive), respectively. For the same compound, the nuclear beta-catenin stimulation was 0.2% (inactive) in assay [3] (at 10 µM) and -1.4% in assay [3] (stimulation, at 2 µM).

Take `O=C1CC2(CCCC2)CC(=O)N1CCCCN1CCN(c2ncccn2)CC1`: the inhibition in assay [1] was 0% (inactive); in assay [5] it was -6.82% (inactive); in assay [6], 1.05% (inactive). Further, the fluorescence ratio (interference) in assay [2] was 1 (inactive). Besides, the fluorescence ratio in assay [7] is 1.03 (inactive). The nuclear beta-catenin stimulation in assay [3] (at 10 µM) was 0.7% (inactive); in assay [3] (stimulation, at 2 µM) it was 2.6%.

As for `Clc1ccccc1C(c1ccccc1)(c1ccccc1)n1ccnc1`, the inhibition in assay [1] was -2% (inactive); in assay [5], 5.94% (inactive); in assay [6], 6.83% (inactive). In addition, the fluorescence ratio (interference) in assay [2] was 1 (inactive). The fluorescence ratio in assay [4] and in assay [7] was 0.9 (inactive) each time. Moreover, in assay [8], the z-score is 0.266 (inactive). The nuclear beta-catenin stimulation in assay [3] (at 10 µM) was 1.1% (inactive); in assay [3] (stimulation, at 2 µM), 1.7%.

On to `COc1ccc2nc(S(=O)Cc3ncc(C)c(OC)c3C)[nH]c2c1` (stereo unspecified), for which the fluorescence ratio in assay [4] is 1.02 (inactive); in assay [7], 0.98 (inactive). The results for the inhibition in assay [5] and in assay [6] were -1.97% (inactive) and -3.54% (inactive), respectively. In assay [8], the z-score is -0.241 (inactive). Moreover, the nuclear beta-catenin stimulation in assay [3] (at 10 µM) is 8.5% (inactive); in assay [3] (stimulation, at 2 µM), 4.5%.

Take `CC(C)NCC(O)COc1ccc(COCCOC(C)C)cc1` (stereo unspecified): the inhibition in assay [1] is 2% (inactive); in assay [5] it was 1.19% (inactive); in assay [6], -0.1% (inactive). Also, the fluorescence ratio (interference) in assay [2] was 1 (inactive). The fluorescence ratio in assay [4] was 1.04 (inactive); in assay [7], 0.94 (inactive). In addition, in assay [8], the z-score was -0.164 (inactive). For the same compound, the nuclear beta-catenin stimulation is 0.8% (inactive) in assay [3] (at 10 µM) and 1.2% in assay [3] (stimulation, at 2 µM).

For `O=C(CCNNC(=O)c1ccncc1)NCc1ccccc1`, the inhibition was -4% (inactive) in assay [1], 0.66% (inactive) in assay [5] and -1.97% (inactive) in assay [6]. Further, in assay [2], the fluorescence ratio (interference) is 1 (inactive). For the same compound, the fluorescence ratio in assay [4] is 1.01 (inactive); in assay [7] it was 0.97 (inactive). Also, the z-score in assay [8] was -0.136 (inactive). The nuclear beta-catenin stimulation in assay [3] (at 10 µM) was -1% (inactive); in assay [3] (stimulation, at 2 µM), 0.1%.

As to `CN1Cc2c(N)cccc2C(c2ccccc2)C1` (stereo unspecified), the fluorescence ratio (interference) in assay [2] is 1 (inactive). Further, the nuclear beta-catenin stimulation in assay [3] (at 10 µM) is 3.1% (inactive); in assay [3] (stimulation, at 2 µM) it was 1.5%.

In the case of `Cc1nccn1CC1CCc2c(c3ccccc3n2C)C1=O` (stereo unspecified), the fluorescence ratio is 0.99 (inactive) and 1.12 (inactive) in assay [4]; 0.97 (inactive) and 1.02 (inactive) in assay [7]. Besides, the inhibition in assay [5] was 0.4% (inactive) and -4.09% (inactive); in assay [6] it was 3.75% (inactive) and 1.05% (inactive). In addition, the z-score in assay [8] is -0.188 (inactive). For the same compound, the nuclear beta-catenin stimulation was -0.2% (inactive) in assay [3] (at 10 µM) and 1.9% in assay [3] (stimulation, at 2 µM).

Turning to `Cc1cnc(NC(=O)C2=C(O)c3ccccc3S(=O)(=O)N2C)s1`, in assay [1], the inhibition is -4% (inactive). The fluorescence ratio (interference) in assay [2] was 1 (inactive). Besides, the nuclear beta-catenin stimulation in assay [3] (at 10 µM) is 2% (inactive); in assay [3] (stimulation, at 2 µM), -0.5%.

For the compound `NC(N)=Nc1nc(CSCC/C(N)=N/S(N)(=O)=O)cs1`, the fluorescence ratio in assay [4] was 0.96 (inactive); in assay [7] it was 0.9 (inactive). The inhibition in assay [5] was 3.56% (inactive); in assay [6], 6.83% (inactive). Further, in assay [8], the z-score was -0.254 (inactive). Moreover, the nuclear beta-catenin stimulation in assay [3] (at 10 µM) was 0.9% (inactive); in assay [3] (stimulation, at 2 µM), -1.4%.

In the case of `CN1CCCCC1CCN1c2ccccc2Sc2ccc(S(C)=O)cc21` (stereo unspecified), the fluorescence ratio was 0.96 (inactive) in assay [4] and 0.95 (inactive) in assay [7]. In addition, the inhibition in assay [5] was -2.77% (inactive); in assay [6] it was -3.18% (inactive). Moreover, the z-score in assay [8] is 0.284 (inactive). Besides, the nuclear beta-catenin stimulation in assay [3] (at 10 µM) is 2.6% (inactive); in assay [3] (stimulation, at 2 µM) it was 3.5%.

Consider `Cc1cccc(C)c1OCC(C)N` (stereo unspecified), for which the inhibition in assay [1] is -2% (inactive); in assay [5], -4.09% (inactive); in assay [6] it was -4.29% (inactive). Further, in assay [2], the fluorescence ratio (interference) is 1 (inactive). Further, the fluorescence ratio in assay [4] was 1.06 (inactive); in assay [7], 1.04 (inactive). The nuclear beta-catenin stimulation was 1.9% (inactive) in assay [3] (at 10 µM) and 2.4% in assay [3] (stimulation, at 2 µM).
